FLuc counter: inhibits or activates purified firefly luciferase, miR-21 counter-screen. P08659. purified FLuc, Km substrates, luminescence inhibition. Potency, µM (top dose mostly 57.5 µM), without a hit: at the top dose activity change, negative = inhibition, hits mostly inhibitors. 360,000 tested, 6.9% active. AID 588342;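 note: plate controls were vehicle for no effect and reference inhibitor for full effect; nearly all actives have a fitted effect of over 55% in size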
Target sequence (P08659 whole entry, looked up): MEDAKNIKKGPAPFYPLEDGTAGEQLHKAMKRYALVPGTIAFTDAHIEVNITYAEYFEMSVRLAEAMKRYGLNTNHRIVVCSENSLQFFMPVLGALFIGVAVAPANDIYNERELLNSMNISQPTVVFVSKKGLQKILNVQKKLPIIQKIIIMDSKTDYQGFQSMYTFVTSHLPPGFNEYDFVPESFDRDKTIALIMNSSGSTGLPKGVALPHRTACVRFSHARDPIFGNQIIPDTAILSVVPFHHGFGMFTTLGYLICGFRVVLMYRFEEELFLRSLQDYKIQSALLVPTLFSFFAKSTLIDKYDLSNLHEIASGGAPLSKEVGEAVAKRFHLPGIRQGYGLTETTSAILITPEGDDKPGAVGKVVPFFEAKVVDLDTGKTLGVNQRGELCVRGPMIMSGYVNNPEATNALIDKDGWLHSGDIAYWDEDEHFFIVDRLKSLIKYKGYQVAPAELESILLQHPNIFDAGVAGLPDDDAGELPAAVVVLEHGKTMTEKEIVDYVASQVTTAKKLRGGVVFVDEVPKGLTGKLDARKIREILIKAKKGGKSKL
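Biochemical qHTS of compounds, final roughly 60 µM downward over six points, against 10 nM purified firefly luciferase using Km concentrations of substrates (10 uM D-luciferin, 10 uM ATP) in Tris acetate pH 7.5 buffer; luminescence output.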
KinaseGlo FLuc: blocks Kinase-Glo luciferase, a counter-screen artifact. Potency, µM (titrated, usually from 38.3 µM), for the others: at the top dose activity change, negative = inhibition, usual class: inhibitors. Kinase-Glo luciferase, ATP luminescence, 8 min. Q27757. 200,000 tested, 0.28% active; note: % is set by controls: 0 for no effect and ±100 for the full control effect; nearly all actives have a fitted effect of over 60% in size
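Compound is pinned into ATP-containing buffer (10 uM ATP, imidazole pH 7.2, 7 mM MgCl2). Kinase-Glo luciferase reagent is then added. Light output is recorded following an 8-min room-temperature incubation.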
SMN2 splice up: increases expression of the SMN2 splice variant; HEK293 SMN2-luciferase splicing reporter, luminescence, 30-36 h; Potency, µM (top dose mostly 46.1 µM), inactives show top-dose activity change, positive = activation, usual class: activators; 210,000 tested, 2.8% active; note: % of control where 0% means no effect; nearly all actives have a fitted effect of over 55% in size
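HEK293 cells carry an SMN2 […]–luciferase reporter in which exon 7 inclusion puts luciferase in frame. Cells were plated 10-12 h before compound addition, then incubated 30-36 h at 37C. ONE-Glo luminescence was read; sodium butyrate at 4.5 mM final served as control.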
Rab9 promoter act: activators of Rab9 promoter | Potency, µM (highest dose often 9.22 µM), without a hit: top-dose activation, negative = inhibition, actives largely listed as activators | Huh7 Rab9 promoter-luciferase reporter, luminescence, 24 h | 320,000 tested, 2.8% active; note: % of control where 0% means no effect; nearly all actives have a fitted effect of over 60% in size
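Steps: seed 1500 Huh7 Rab9-luc cells per well, rest 2 h at 37 °C; add compound in DMSO; incubate 24 h; add luciferase reagent, 10 min ambient; read luminescence.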
ELG1 genotoxic: inducers of genotoxicity in HEK293T ELG1-luciferase cells | 330,000 tested, 1.3% active | Potency, µM (highest dose often 46 µM), without a hit: at the top dose activity change, positive = activation, usual class: activators | HEK293T ELG1-luciferase reporter, luminescence, 16 h; note: % of control where 0% means no effect; nearly all actives have a fitted effect of over 60% in size
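Cells (2,000/well) expressing the ELG1-luciferase fusion are dosed by pin tool and kept 16 hr at 37 °C, 5% CO2. Signal comes from ONE-Glo luciferase reagent after 30 min at room temperature.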
NPC1 prom act: NPC1 promoter activation; Huh7 NPC1 promoter luciferase reporter, 24 h; Potency, µM (series often up to 9.22 µM), inactives show at the highest dose activation, most hits filed as activators; 320,000 tested, 2.4% active; note: % of control where 0% means no effect; nearly all actives have a fitted effect of over 60% in size
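Huh7 cells stably carrying NPC1 promoter–luciferase, plated in Opti-MEM with 10% FBS for 2 h, were exposed to compound in DMSO for 24 h at 37 °C; luciferase reagent was added for 10 min and luminescence read.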
* = called active by the depositor; ? = inconclusive; . = not tested or not shown; [ ] = remark or other dose. An excerpt weighted towards active compounds, which were near 7.5% of everything screened. Calls come from the whole dose curve; as a rule, active = well fitted curve in the direction sought with a large enough effect; inconclusive = small, poorly fitted or top-dose-only effect, or another doubt; inactive = no such curve, though single readings can be large; an effect the other way counts as inactive or inconclusive. Potency is the fitted concentration of half-maximal effect.

SMILES	FLuc counter	KinaseGlo FLuc	SMN2 splice up	Rab9 promoter act	ELG1 genotoxic	NPC1 prom act
O=C(NCc1ccccn1)c1cc(-c2ccc(-c3ccccc3)cc2)nc2ccccc12	0.38µM*	.	.	3.5µM*	-8%	2.2µM*
COc1ccc(-c2cc(=O)n(-c3nc4ccccc4[nH]3)[nH]2)cc1	11µM*	-26%	?	?	?	21%
COc1ccc(CNC(=O)c2sc3nc4n(c(=O)c3c2C)CCCCC4)cc1	19µM*	.	.	.	.	.
COCCNC(=O)c1cc2sc3ccccc3c2s1	11µM*	-2%	14µM*	2.8µM*	15µM*	?
COc1cccc(C(=O)NCCC2=CCCCC2)c1OC	-9%[2.3 µM]	0%	13µM*	4µM*	?	?
COCCNC(=O)c1ccc2c(Cl)c3c(nc2c1)CCC3	8.5µM*	.	.	3.5µM*	?	?
CCOc1ccc(NC(=O)Cn2c(=O)n(Cc3ccco3)c(=O)c3ccc(C(=O)NC4CCCC4)cc32)cc1	0%	.	2%	.	.	.
O=C(/C=C/N1CCOCC1)c1ccc(-c2ccccc2)cc1	11µM*	-4%	?	3.2µM*	17%	1.8µM*
CC(=O)Nc1ccccc1C(=O)N1CCN(Cc2ccccc2)CC1	5%	1%	-12%	3%	-20%	0%
O=C(N/N=C/c1c[nH]c2ccccc12)c1ccn(Cc2ccc(Cl)cc2Cl)n1	?	-9%	-7%	-2%	-12%	-6%
COc1ccc(-c2c(C)c3ccc(O)c(CN4CCCC(C)C4)c3oc2=O)cc1OC (configuration not stated)	-5%	.	.	.	.	.
O=C(N/N=C/c1ccc(OC(=O)c2ccccc2Br)cc1)c1ccccn1	3%	.	.	-1%	2%	1%
Cc1ccc(NC(=O)COc2ccccc2C=O)cc1Cl	0.85µM*	1%	.	2.5µM*	?	2µM*
COc1cc(Cl)ccc1OCc1cc(C(=O)N(C)Cc2nnc(C)o2)no1	?	.	.	26%	?	29%
Nc1nc(CCl)nc(Nc2ccc3ccccc3c2)n1	3µM*	.	.	-54%	28%	-37%
O=c1/c(=C/c2ccco2)sc2nc(-c3ccccc3Br)nn12	6.7µM*	-12%	-4%	5%	4%	9%
Cc1cc(C)c2nc(SCC(=O)N3CC(=O)Nc4ccccc43)c(C#N)cc2c1	12µM*	-6%	-58%	-31%	12%	-19%
CN(Cc1ccccc1)C(=O)c1cccc(NC(=O)c2nsc3ccccc23)c1	9.5µM*	.	.	.	.	.
Cc1ccc(NC(=O)c2ccc(-c3cccc(Cl)c3C)o2)cc1	7.6µM*	.	-19%	.	.	.
CN(C)N=Nc1ccc(S(N)(=O)=O)cc1	-2%	-1%	.	-9%	3%	-1%
CC(=O)Nc1ccc2nc(-c3ccco3)[nH]c2c1	17µM*	-21%	?	?	16%	23%
O=C(NC(=S)Nc1ccc(N2CCOCC2)c(Cl)c1)C(c1ccccc1)c1ccccc1	9%	-1%	3%	3%	-3%	-1%
CCOC(=O)N1CCN(C(=O)CNC(=O)c2nn(-c3ccc(OC)c(OC)c3)c(=O)c3ccccc23)CC1	6.7µM*	.	.	12%	-11%	0%
O=C(Nc1ccccc1)Nc1ccc2ncoc2c1	12µM*	-19%	11µM*	?	?	?
CC(C)c1ccc(C2c3c(-c4ccccc4O)n[nH]c3C(=O)N2CCc2ccccc2)cc1 (configuration not stated)	3%	.	-3%	.	.	.
SMILES	FLuc counter	KinaseGlo FLuc	SMN2 splice up	Rab9 promoter act	ELG1 genotoxic	NPC1 prom act
O=c1cc(-c2ccccc2)c2cc(Cl)c3c(c2o1)CN(Cc1ccccc1)CO3	-18%	.	-5%	.	.	.
CC(C)CCNC(=O)c1ccc2nc(Cc3ccccc3)oc2c1	7%	.	.	.	.	.
Cc1cc(C)nc(Nc2n[nH]c(C)n2)n1	-2%	-1%	.	-3%	-2%	-5%
Cc1cc2ccccc2n1CCNC(=O)C1CCCCC1	0%	3%	-56%	2%	23µM*	-2%
Cc1ccc(NC(=O)C2CCN(c3nn4cc(-c5ccc(C)cc5)nc4s3)CC2)cc1	32%	.	.	.	.	.
Cc1nc2ccc(NC(=O)c3ccco3)cc2nc1C	?	-4%	24%	?	17%	19%
CC(=O)N1CC[C@H]2CC(=O)CC[C@@]21C	.	0%[39.9 µM]	.	.	.	.
CCOC(=O)c1csc(-c2sccc2Br)n1	1.9µM*	.	.	3.2µM*	5.2µM*	2.5µM*
CCOc1ccc(CNC(=O)c2ccc(-c3nc(CS(=O)(=O)c4ccccc4)c(C)o3)cc2)cc1	-1%	.	.	.	.	.
COc1cccc(CNC(=O)CCc2c(C)nn(-c3ccc(N4CCOCC4)nn3)c2C)c1	4%	.	.	.	.	.
Cn1c(Cl)c(C(=O)Nc2ccccc2)c2ccccc21	15µM*	-8%	-4%	2%	3%	?
Cc1ccc(S(=O)(=O)NC23CC4CC(CC(C4)C2)C3)cc1	.	.	.	-12%	0%	-1%
CCOc1cc(-c2cc(-c3ccc(N)cc3)nc(N)c2C#N)ccc1O	-13%	-4%	13µM*	9%	-1%	1%
CCCC(=O)Nc1ccc(-c2nc3cc(C)c(C)cc3o2)c(O)c1	1%	-1%	35µM*	2µM*	?	?
CN(C)c1ccc(CNC(=O)CCn2cccn2)cc1	2%	.	.	.	.	.
O=C1CN(C(=O)COc2ccc(Cl)cc2Cl)C(c2ccccc2)c2cc(F)ccc2N1 (configuration not stated)	-1%	.	-56%	.	.	.
O=C(NC1CC1)c1sc2cc(F)ccc2c1Cl	9.5µM*	.	.	?	?	23%
Cc1ccc(C(C)C)c(OCC(=O)Nc2c(C(=O)c3ccccc3)oc3ccccc23)c1	3%	.	-9%	.	.	.
Cc1ccc(N=C2NC(=O)/C(=C/c3cccn3C)S2)cc1C	?	.	.	?	8%	25%
COc1ccccc1-c1noc(-c2ccccc2C(=O)Nc2ccccc2)n1	11µM*	8%	-3%	26%	4%	11%
Cc1c(O)nc(SCC(=O)Nc2ccc3c4c(cccc24)CC3)n(-c2ccc(F)cc2)c1=O	-2%	1%	-12%	-3%	-3%	-2%
O=C(NCc1ccccc1)c1ccc2c(=O)n3c(nc2c1)CCCCC3	-1%	.	.	6%	3%	-1%
CCOc1ccc(N(CC(=O)Nc2ccccc2CC)S(=O)(=O)c2c(C)[nH]c(=O)[nH]c2=O)cc1	-14%	.	-1%	.	.	.
CCC(C)c1ccc(NC(=O)Nc2cccnc2)cc1 (configuration not stated)	1.7µM*	.	.	4.5µM*	?	1.8µM*
COc1ccc(-c2nnc(N)s2)cc1	17µM*	-2%	11%	23%	?	22%
COc1ccc2c(=O)c3ccccc3oc2c1	12µM*	.	.	?	?	3.5µM*
N=C1C(=O)OCC1c1ccccc1NC(=O)CN1CCOCC1 (configuration not stated)	3%	-1%	18%	-1%	1%	9%
CCCOc1ccc(NC(=O)C2CC(=O)N/C(=N/N=C(C)/C=C/c3ccc(N(C)C)cc3)S2)cc1 (configuration not stated)	2.4µM*	0%	13µM*	?	14%	?
